Test results taken from ChEMBL document CHEMBL3988442, “University of Dundee, Small-Polar-MMV Screening Library” (2021).
Out of some 69,000 compounds screened, about 1,000 (1.4%) showed an effect of 50% or more. What follows is part of a selection rich in strong results, with near analogues and random picks from the rest.

System: Leishmania donovani
Test: Leishmania intramacrophage assay
Format: functional, organism-based
Set-up: scale not given: in the data most compounds retested in dose-response had high values

CCNC(=O)[C@@H]1C[C@H](N)CN1Cc1ccc(Sc2ccc(C)cc2)o1
Percent Effect (30.3 µM, […]): -2.33%

Cc1cc(Nc2ncccn2)nc(C2CCCN(CCO)C2)n1 (stereo not given)
Percent Effect (30.3 µM, […]): 24.35%

CC(C)CN1C[C@H]2N(c3ncccn3)CCC[C@@]2(C(=O)NCC2CC2)C1
Percent Effect (30.3 µM, […]): 11.67%

COc1cc(CN[C@@H]2COC[C@H]2Cc2cc(C)no2)cc(OC)c1.O=C(O)CC(O)(CC(=O)O)C(=O)O
Percent Effect (30.3 µM, […]): 4.158%

CSCCC(O)C(=O)N1CCC(OCc2cccnc2)CC1 (stereo not given)
Percent Effect (30.3 µM, […]): -15.88%

O=c1[nH]ncc(NCCOc2cccc(Br)c2)c1Cl
Percent Effect (30.3 µM, […]): 33.92%

Cc1cnn(CC(=O)N2CCC(c3ccn4nccc4n3)CC2)c1
Percent Effect (30.3 µM, […]): -6.355%

CS(=O)(=O)N1C[C@H]2N(c3ncccn3)CCC[C@@]2(C(=O)NCC2CC2)C1
Percent Effect (30.3 µM, […]): 51.67%

CCOc1cc(C(=O)N2CCN(CC)CC2)cc2occc12
Percent Effect (30.3 µM, […]): -20.1%

CN1C[C@@H](C(=O)N2CCOCC2)[C@@]2(CCc3ccccc3C(=O)N2)C1
Percent Effect (30.3 µM, […]): 0.0295%

Cc1ccccc1C(CNc1ncnc2c1CCNCC2)N(C)C (stereo not given)
Percent Effect (30.3 µM, […]): -7.029%

Cc1ccc(S(=O)(=O)N2CCN(CCCO)CC2)s1
Percent Effect (30.3 µM, […]): 55.51%

CN(Cc1cccc(OC(F)(F)F)c1)Cc1cnn(C)c1
Percent Effect (30.3 µM, […]): 10.05%

CC(C)Cc1cc(NC(=O)c2cc(Cl)c[nH]2)n(C)n1
Percent Effect (30 µM): -56.19%

N#Cc1cccc(N2CCCC(CO)(Cc3ccccc3F)C2)n1 (stereo not given)
Percent Effect (30.3 µM, […]): 29.41%

N#Cc1cccnc1N1CCCC(CO)(Cc2ccccc2F)C1 (stereo not given)
Percent Effect (30.3 µM, […]): 2.884%

COc1cc(N2CCCC(CO)(Cc3ccccc3F)C2)ncn1 (stereo not given)
Percent Effect (30.3 µM, […]): 63.9%

OCC1(Cc2ccccc2F)CCCN(c2ccc3ccccc3n2)C1 (stereo not given)
Percent Effect (30.3 µM, […]): 23.98%

Nc1cc(N2CCCC(CO)(Cc3ccccc3F)C2)nc(N)n1 (stereo not given)
Percent Effect (30.3 µM, […]): 94.26%

CC(=O)c1ccc(N2CCCC(CO)(Cc3ccccc3F)C2)nc1 (stereo not given)
Percent Effect (30.3 µM, […]): 13.31%

CC(C)(C)c1cn2nc(N3CCC[C@@H]3CO)sc2n1
Percent Effect (30 µM, 30.03 µM): 20.83%

CN(C)C(=O)N1CCN(C(=O)c2ccc(Cl)c(Cl)c2)C(C)(C)C1
Percent Effect (30.3 µM, […]): 36.34%

CCc1nc(N2CCN(CCOC)CC2)c2cnn(C)c2n1
Percent Effect (30.3 µM, […]): 9.143%

CCNC(=O)CN(CC)C(=O)Cc1csc(C(C)C)n1
Percent Effect (30.3 µM, […]): 17.83%

Cc1ncccc1CNCC1COC2(CCCCC2)O1 (stereo not given)
Percent Effect (30.3 µM, […]): 19.04%

Cc1nc(NCCCn2cccn2)c2c(n1)c(C)nn2C
Percent Effect (30.3 µM, […]): -31.03%

O=C(CNC(=O)c1cnc2ccccc2c1O)NCCCn1ccnc1
Percent Effect (30.3 µM, […]): 15.36%

CN(C)C[C@@H]1CN(C(=O)Cc2ccccc2)C[C@@H]1CO
Percent Effect (30.3 µM, […]): 22.9%

CN1CCN(C[C@@H]2CN(C3Cc4ccccc4C3)C[C@@H]2CO)CC1
Percent Effect (30.3 µM, […]): 4.168%

CN(C)C[C@@H]1CN(C(=O)c2cc(F)ccc2F)C[C@@H]1CO
Percent Effect (30.3 µM, […]): 22.29%

CN(CCO)C[C@@H]1CN(Cc2ccccc2-c2ccccc2)C[C@@H]1CO
Percent Effect (30.3 µM, […]): 83.9%

Cc1cc(F)ccc1N1CCC(N2C[C@@H](C)[C@@](C)(O)C2)CC1
Percent Effect (30.3 µM, […]): 44.3%

CN(CCO)C[C@@H]1CN(Cc2ccccc2C#N)C[C@@H]1CO
Percent Effect (30.3 µM, […]): 12.29%

CN(CCO)C[C@@H]1CN(C(=O)c2c(F)cccc2Cl)C[C@@H]1CO
Percent Effect (30 µM, 30.03 µM): 27.13%

CN(CCO)C[C@@H]1CN(C2CCN(c3ccccc3Cl)CC2)C[C@@H]1CO
Percent Effect (30.3 µM, […]): 89.6%

CN(C)C[C@@H]1CN(C2CCN(c3ccccc3Cl)CC2)C[C@@H]1CO
Percent Effect (30.3 µM, […]): 52.98%

Cc1ccccc1CN1C[C@@H](CN(C)CCO)[C@@H](CO)C1
Percent Effect (30.3 µM, […]): 5.953%

Cc1cc(F)ccc1N1CCC(N2C[C@@H](CN(C)C)[C@@H](CO)C2)CC1
Percent Effect (30.3 µM, […]): 95.44%

CN(CCO)C[C@@H]1CN(C(=O)Cc2ccc3ccccc3c2)C[C@@H]1CO
Percent Effect (30.3 µM, […]): -1.562%

O=C(NCCSCc1ccco1)c1ccc(N2CCOCC2)cc1
Percent Effect (30.3 µM, […]): -4.352%

CCc1nnc2n1CCN(C(=O)c1nc(-c3ccco3)sc1C)C2
Percent Effect (30 µM): 1.353%

O=C(O)C(F)(F)F.O=C(c1ccoc1)N1C[C@@H]2OCCN(c3ncccn3)[C@@H]2C1
Percent Effect (30.3 µM, […]): 10.14%

CCc1nccn1-c1nccnc1C1CCCN(C(=O)COC)C1 (stereo not given)
Percent Effect (30.3 µM, […]): 11.67%

Cc1cc(=O)[nH]c(NCCNC(=O)C(c2ccc(F)cc2)N(C)C)n1 (stereo not given)
Percent Effect (30 µM, 30.03 µM): -13%

OCC1(NCc2cnc(-c3cccs3)s2)CCOCC1
Percent Effect (30.3 µM, […]): 16.11%

O=C(C1CC=CC1)N1CCC2(CCC(=O)N2Cc2cccc(F)c2)CC1
Percent Effect (30.3 µM, […]): 15.71%

CCOc1ccc(Cl)c(C(=O)NC(Cc2ccccc2)C(N)=O)n1 (stereo not given)
Percent Effect (30.3 µM, […]): 6.553%

CN(C)S(=O)(=O)CCCOc1cccc(-n2ccnc2)c1
Percent Effect (30.3 µM, […]): -0.5544%

Cc1ccc(N2CCC(N3C[C@@H](CN(C)C)[C@@H](CO)C3)CC2)cc1
Percent Effect (30.3 µM, […]): 38.77%

CNC(=O)CN(C)C1CCN(c2ccc(Cl)cc2)CC1
Percent Effect (30.3 µM, […]): 24.19%

CN(C)C[C@@H]1CN(C2CCN(c3ccc(Cl)cc3)CC2)C[C@@H]1CO
Percent Effect (30.3 µM, […]): 93.76%

OC(COCc1cccs1)Cn1cc(Cl)cn1 (stereo not given)
Percent Effect (30.3 µM, […]): 11.71%

CCC1CN(C(=O)c2csc3nc(-c4ccc(Cl)cc4)cn23)CCN1 (stereo not given)
Percent Effect (30.3 µM, […]): 94.25%

CC(C)N1CCN(C(=O)c2csc3nc(-c4ccc(Cl)cc4)cn23)CC1
Percent Effect (30.3 µM, […]): 11.51%

O=C(c1csc2nc(-c3ccc(Cl)cc3)cn12)N1CCCC(CO)C1 (stereo not given)
Percent Effect (30.3 µM, […]): -3.231%

CN(CC1CCOCC1)C(=O)NCCCN1CCCCC1
Percent Effect (30.3 µM, […]): 19.46%

O=C(c1ccncc1)N1CCC(c2nc(O)cc(-c3cccnc3)n2)C1 (stereo not given)
Percent Effect (30 µM, 30.03 µM): -2.25%

CN(C)CC1(O)CCN(C(=O)Cc2ccc(Cl)c(Cl)c2)C1 (stereo not given)
Percent Effect (30.3 µM, […]): 1.329%

Cc1cc2occ(CC(=O)N3CCC(O)(CN(C)C)C3)c2cc1Cl (stereo not given)
Percent Effect (30.3 µM, […]): 50.58%

Cc1cc2occ(CC(=O)N3CCC4(CCCN(C)C4=O)C3)c2cc1Cl (stereo not given)
Percent Effect (30.3 µM, […]): 10.63%

O=C(O)[C@@H]1CCN(C(=O)Cc2ccccn2)[C@@H]1c1ccc(F)cc1
Percent Effect (30.3 µM, […]): 8.228%

CCO[C@H]1C[C@@H](O)C12CCN(C(=O)CC(F)(F)F)CC2
Percent Effect (30.3 µM, […]): -0.6132%

CN(C)CCNC(=O)c1sc2ccccc2c1C1CCC(CN)CC1.Cl (stereo not given)
Percent Effect (30.3 µM, […]): 63.37%

COCCNC(=O)c1sc2ccccc2c1C1CCC(CN)CC1.Cl (stereo not given)
Percent Effect (30.3 µM, […]): 18.8%

Cl.NCC1CCC(c2c(C(=O)NCCO)sc3ccccc23)CC1 (stereo not given)
Percent Effect (30.3 µM, […]): 15.08%
